Data taken from PubChem BioAssay (Tox21).
Inconclusive results are not listed. Calls of active or inactive are those of the source. Calls follow the shape of the full dose curve.

test: qHTS assay for small molecule agonists of the antioxidant response element (ARE) signaling pathway - cell viability counter screen (AID 743203); details: ARE-bla HepG2 viability, CellTiter-Glo luminescence, 16 h; series mostly up to 73.3 µM; viability change, negative = cytotoxic: at the top concentration; also: nearly all actives have a fitted effect of over 55% in size
Description: National Center for Advancing Translational Sciences [NCATS]
NIH Chemical Genomics Center [NCGC]
U.S. Environmental Protection Agency [EPA]
National Institutes of Environmental Health Sciences [NIEHS]
National Toxicology Program [NTP]
U.S. Food and Drug Administration [FDA]
Oxidative stress has been implicated in the pathogenesis of a variety of diseases ranging from cancer to neurodegeneration. The antioxidant response element (ARE) signaling pathway plays an important role in the amelioration of oxidative stress. The CellSensor ARE-bla HepG2 cell line (Invitrogen) can be used for analyzing the Nrf2/antioxidant response signaling pathway. Nrf2 (NF-E2-related factor 2) and Nrf1 are transcription factors that bind to AREs and activate these genes. The CellSensor ARE-bla Hep G2 cell line contains a beta-lactamase reporter gene under control of the Antioxidant Response Element (ARE) stably integrated into HepG2 cells. The activation of the report gene under culture conditions can be detected by fluorescence intensity. This cell line has been used to screen the Tox21 10K compound library to identify agonists that induce oxidative stress. The cytotoxicity of the Tox21 compound library against the ARE-bla cell line was tested in parallel by measuring the cell viability using CellTiter-Glo assay (Promega, Madison, WI) in the same wells.
Tox21 Assay Protocol Summary:
ARE-bla HepG2 cells were dispensed at 2,000 cells/5 ul/well in 1536-well white wall/solid bottom plates using a Multidrop Combi (ThermoFisher Scientific, Waltham, MA) dispenser. After the assay plates were incubated at 37C/5% CO2 for 5 hrs, 23 nL of compounds dissolved in DMSO, positive controls or DMSO only was transferred to the assay plate by a pintool work station (Kalypsys, San Diego, CA). The plates were incubated at 37C/5% CO2 for 16 hrs, followed by addition of 4 ul/well of CellTiter-Glo reagent into the assay plates using a Flying Reagent Dispenser (Aurora Discovery, San Diego, CA). After 30 min incubation at room temperature, the luminescence intensity in the assay plates was measured using a ViewLux (PerkinElmer, Shelton, CT) plate reader.
% is scaled to controls: 0 for no effect and ±100 for the full control effect.

SMILES | viability change, negative = cytotoxic
CC[C@H](O)C(C[C@H](C)N(C)C)(c1ccccc1)c1ccccc1 | -8.37% [at 94.8 µM] (inactive)
c1ccc2c(c1)CCNC2 | -5.4% [at 94.8 µM] (inactive)
Cl/C=C/CCl | 6.32% [at 94.8 µM] (inactive)
NCC1(CC(=O)O)CCCCC1 | 9.17% (inactive)
CCN(CC)C1CCCCC1 | -11.9% (inactive)
Cc1ccc2c(c1)C1CN(C)CCC1N2 (stereo not given) | -12.6% [at 34.3 µM] (inactive)
CN=CNc1ccc(C)cc1C | -15.1% (inactive)
CC(C)(C)NC[C@H](O)c1ccc(O)cc1Cl | -9.27% (inactive)
CC(Cc1ccccc1)NCCCCl (stereo not given) | 12.7% (inactive)
O=[N+]([O-])c1cccc(CCl)c1 | -1.42% [at 94.8 µM] (inactive)
C[C@H]1CCCC(=O)CCC/C=C/c2cc(O)cc(O)c2C(=O)O1 | -1.88% [at 34.3 µM] (inactive)
O=C(Cl)C(Cl)(Cl)Cl | 1.06% [at 94.8 µM] (inactive)
O=C(O)c1c(Cl)ccc2cc(Cl)cnc12 | 10.6% (inactive)
[P]#[In] | 5.2% (inactive)
COC1=CC(=O)O[C@@H](/C=C/c2ccccc2)C1 | -10.9% [at 94.8 µM] (inactive)
O=P(O)(O)CN(CP(=O)(O)O)CP(=O)(O)O | -9.45% [at 34.3 µM] (inactive)
CCCCS(=O)(=O)Cl | 9.24% (inactive)
Cc1ccc2cc(C)ccc2c1 | -5.85% (inactive)
C#CC(C)(C)O | -1.05% [at 94.8 µM] (inactive)
ClC(Cl)(Cl)Cl | 0.152% (inactive)

SMILES | viability change, negative = cytotoxic
C=CC=O | 5.04% [at 94.8 µM] (inactive)
C#CCOC(=O)/C=C(C)/C=C/CC(C)CCCC(C)C (stereo not given) | 13.6% (inactive)
COc1cccc([C@@]2(O)CCCC[C@@H]2CN(C)C)c1 | 2.72% (inactive)
COP(=O)(O)OC | 8.11% [at 94.8 µM] (inactive)
C=C(Cl)CCl | 2.88% (inactive)
Cn1c(CCCC(=O)O)nc2cc(N(CCCl)CCCl)ccc21 | 1.37% (inactive)
CCC(=O)OC1(c2ccccc2)CCN(C)CC1 | 5.64% [at 94.8 µM] (inactive)
CON(C)C(=O)Nc1ccc(Br)c(Cl)c1 | 11.7% (inactive)
CN(C)C1CCCCC1 | -2.27% (inactive)
CCOC(=O)CC(SP(=S)(OC)OC)C(=O)OCC (stereo not given) | 10.6% (inactive)
CCc1cc(OC)c(C[C@H](C)N)cc1OC | -4.66% [at 94.8 µM] (inactive)
CCN[C@@H](C)Cc1ccccc1 | -3.32% [at 94.8 µM] (inactive)
CCC(C)C(C)(COC(N)=O)COC(N)=O (stereo not given) | 7.27% (inactive)
Brc1c(Br)c(Br)c(Br)c(Br)c1Br | -9.94% [at 8.36 µM] (inactive)
CCCCCCC1CCOC1=O (stereo not given) | -3.76% (inactive)
O=S1(=O)OCCO1 | 5.73% [at 94.8 µM] (inactive)
CCOP(=O)(CN(CCO)CCO)OCC | 7.51% (inactive)
C/C(=N\NC(=O)Nc1cc(F)cc(F)c1)c1ncccc1C(=O)O | -0.455% (inactive)
CC(C)[C@]12CC(=O)[C@H](C)[C@H]1C2 | 3.51% (inactive)
BrCC1CO1 (stereo not given) | -5.28% [at 94.8 µM] (inactive)
